Data reported in PubChem BioAssay (NCI).
The panel holds about 79,000 compounds, 15% with a hit somewhere; the sample as a whole holds those more often. Active and inactive are the calls of the source. Rule as the data show it: active = growth inhibition above about 70%; inactive = the rest.

Experiments:
[1] = NCI Yeast Anticancer Drug Screen. Data for the rad52 strain (AID 147);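 also: 0% = growth of vehicle-treated control cultures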; details: S. cerevisiae rad52 mutant growth inhibition, stronger effect = higher value
Summary of the method: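 Growth of repair-deficient yeast cells was compared between compound-treated and vehicle-treated cultures to give percent inhibition.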

[2] = NCI Yeast Anticancer Drug Screen. Data for the wt1 strain (AID 149);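 also: 0% = growth of vehicle-treated wt1 cultures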; details: S. cerevisiae wt1 strain (SPY 50644) growth inhibition, stronger effect = higher value
Summary of the method: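 wt1 strain grown with compound or vehicle; inhibition taken from the growth difference.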

[3] = NCI Yeast Anticancer Drug Screen. Data for the rad50EPP+ strain (AID 151);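 also: 0% = growth of vehicle-treated control cultures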; details: S. cerevisiae rad50 mutant strain, stronger effect = higher value
Summary of the method: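 Measured: growth inhibition of rad50EPP+ yeast. Reference: vehicle-treated controls. Screen uses strains with defined genetic alterations in DNA damage repair or cell cycle control.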

[4] = NCI Yeast Anticancer Drug Screen. Data for the mgt1 strain (AID 153); details: S. cerevisiae mgt1 mutant growth inhibition, stronger effect = higher value
Summary of the method: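 Compounds were applied to mgt1 mutant yeast, and growth was then compared against vehicle-treated control cultures to give percent inhibition.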

[5] = NCI Yeast Anticancer Drug Screen. Data for the rad50 strain (AID 155);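 also: 0% = growth of vehicle-only cultures of the same strain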; details: S. cerevisiae rad50 strain growth inhibition, stronger effect = higher value
Summary of the method: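 DNA repair mutant yeast, compound exposure, growth read-out; inhibition is taken relative to vehicle.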

[6] = NCI Yeast Anticancer Drug Screen. Data for the mec2-1 strain (AID 157); details: S. cerevisiae mec2-1 strain, stronger effect = higher value
Summary of the method: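 Compounds were applied to mec2-1 yeast cells. Their growth was then compared with that of vehicle-treated cultures to give growth inhibition.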

[7] = NCI Yeast Anticancer Drug Screen. Data for the sgs1 mgt1 strain (AID 161);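 also: 0% = growth of cultures given vehicle only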; details: S. cerevisiae sgs1 mgt1 strain, stronger effect = higher value
Summary of the method: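 Percent growth inhibition was derived by comparing compound-exposed mutant yeast with vehicle-exposed cultures. The strain carries alterations in DNA damage repair.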

[8] = NCI Yeast Anticancer Drug Screen. Data for the CLN2oe strain (AID 163);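 also: 0% = growth of vehicle-only control cultures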; details: S. cerevisiae CLN2oe strain, stronger effect = higher value
Summary of the method: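 Cells of an engineered yeast line with disturbed cell-cycle regulation are treated with compound. Inhibition of growth is then calculated relative to the vehicle-treated reference.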

[9] = NCI Yeast Anticancer Drug Screen. Data for the cln2 rad14 strain (AID 165);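 also: 0% = growth equal to vehicle treated cultures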; details: S. cerevisiae cln2 rad14 strain, stronger effect = higher value
Summary of the method: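 Strain: cln2 rad14 yeast, altered in cell cycle control and DNA damage repair. Read-out: growth inhibition vs vehicle.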

[10] = NCI Yeast Anticancer Drug Screen. Data for the bub3 strain (AID 167); details: S. cerevisiae bub3 mutant strain, stronger effect = higher value
Summary of the method: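 In this screen, a yeast mutant lacking normal mitotic checkpoint function is challenged with compound. Relative growth versus vehicle gives the inhibition value.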

[11] = NCI Yeast Anticancer Drug Screen. Data for the wt2 strain (AID 169);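 also: 0% = growth of vehicle-treated yeast cultures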; details: S. cerevisiae wt2 strain growth inhibition, stronger effect = higher value
Summary of the method: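 Growth of compound-treated yeast is measured and expressed as inhibition relative to vehicle-only controls.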

[12] = NCI Yeast Anticancer Drug Screen. Data for the mlh1 strain (AID 171);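 also: 0% = growth of vehicle-treated control cultures of the same strain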; details: S. cerevisiae mlh1 strain growth inhibition, stronger effect = higher value
Summary of the method: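 Test agents were incubated with yeast bearing a defined DNA damage repair or cell cycle control alteration; values are growth inhibition normalised to vehicle-treated cultures.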

[13] = NCI Yeast Anticancer Drug Screen. Data for the sgs1 strain (AID 173);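 also: 0% = growth of vehicle-only control cultures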; details: S. cerevisiae sgs1 mutant, stronger effect = higher value
Summary of the method: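 Strain with an altered DNA repair or cell cycle pathway exposed to compound. Growth then measured. Value = inhibition versus vehicle control.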

[14] = NCI Yeast Anticancer Drug Screen. Data for the mlh1 rad18 strain (AID 175); details: S. cerevisiae mlh1 rad18 strain growth inhibition, stronger effect = higher value
Summary of the method: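 A repair-deficient yeast strain is exposed to test compound, and growth is scored relative to vehicle-treated controls.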

[15] = NCI Yeast Anticancer Drug Screen. Data for the rad18 strain (AID 177); details: S. cerevisiae rad18 mutant growth inhibition, stronger effect = higher value
Summary of the method: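 DNA-repair-defective yeast; compound treatment; growth inhibition scored against vehicle.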

[16] = NCI Yeast Anticancer Drug Screen. Data for the rad14 strain (AID 159);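 also: 0% = growth of vehicle-treated control cultures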; details: S. cerevisiae rad14 strain growth inhibition, stronger effect = higher value
Summary of the method: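 DNA repair-defective yeast, compound-exposed; % growth inhibition derived by comparison with vehicle-treated controls.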

[17] = at 5.0 µM (retest, dose inferred, filed as 0.5)
[18] = at 50.0 µM (retest, dose inferred, filed as 5.0)

Measured: growth inhibition

OC(c1ccccc1)(c1ccccc1)c1nccc2ccccc12
active: [1]; at 100.0 µM 81% | [5]; at 100.0 µM 70% | [6]; at 50.0 µM 75% | [7]; at 50.0 µM 71.5% | [10]; at 100.0 µM 75% | [13]; at 100.0 µM 71% | [14]; [18] 74%
inactive: [1]; at 1.2 µM 40% | [1]; at 3.7 µM 39% | [1]; at 11.0 µM 48% | [1]; at 33.0 µM 62% | [2]; at 1.2 µM 3% | [2]; at 3.7 µM -3% | [2]; at 11.0 µM 26% | [2]; at 33.0 µM -2% | [2]; at 100.0 µM 29% | [3]; at 1.2 µM 14% | [3]; at 3.7 µM 14% | [3]; at 11.0 µM 32% | [3]; at 33.0 µM 13% | [3]; at 100.0 µM 0% | [4]; at 1.2 µM -11% | [4]; at 3.7 µM 8% | [4]; at 11.0 µM 11% | [4]; at 33.0 µM 15% | [4]; at 100.0 µM 51% | [5]; at 1.2 µM 4% | [5]; at 3.7 µM 15% | [5]; [17] 14% | [5]; at 11.0 µM 24% | [5]; at 33.0 µM 39% | [5]; [18] 50% | [5]; at 50.0 µM 67.7% | [6]; at 1.2 µM 0% | [6]; at 3.7 µM 3% | [6]; [17] 2% | [6]; at 11.0 µM 9% | [6]; at 33.0 µM 7% | [6]; [18] 40% | [6]; at 100.0 µM 49% | [7]; [17] -4% | [7]; [18] 58% | [8]; at 1.2 µM 25% | [8]; at 3.7 µM 34% | [8]; at 11.0 µM 28% | [8]; at 33.0 µM 35% | [8]; at 100.0 µM 59% | [9]; [17] 6% | [9]; [18] 7% | [9]; at 50.0 µM 55.4% | [10]; at 1.2 µM 14% | [10]; at 3.7 µM 22% | [10]; [17] 0% | [10]; at 11.0 µM 25% | [10]; at 33.0 µM 25% | [10]; [18] 45% | [10]; at 50.0 µM 60.6% | [11]; at 1.2 µM -56% | [11]; at 3.7 µM -17% | [11]; at 11.0 µM -31% | [11]; at 33.0 µM -21% | [11]; at 100.0 µM 38% | [12]; at 1.2 µM -2% | [12]; at 3.7 µM 12% | [12]; at 11.0 µM 5% | [12]; at 33.0 µM 14% | [12]; at 100.0 µM 54% | [13]; at 1.2 µM 15% | [13]; at 3.7 µM 3% | [13]; at 11.0 µM 4% | [13]; at 33.0 µM 16% | [14]; [17] 12% | [14]; at 50.0 µM 51% | [15]; at 1.2 µM 0% | [15]; at 3.7 µM 14% | [15]; at 11.0 µM 27% | [15]; at 33.0 µM 55% | [15]; at 100.0 µM 63%

COC(=O)/C(C#N)=C\NC(=S)C(N)=S
active: [1]; at 11.0 µM 86% | [1]; at 33.0 µM 99% | [1]; at 100.0 µM 98% | [2]; at 33.0 µM 99% | [2]; at 100.0 µM 98% | [3]; at 100.0 µM 97% | [4]; at 11.0 µM 79% | [4]; at 33.0 µM 99% | [4]; at 100.0 µM 98% | [5]; at 11.0 µM 90% | [5]; at 33.0 µM 98% | [5]; [18] 98% | [5]; at 50.0 µM 88.5% | [5]; at 100.0 µM 97% | [6]; at 11.0 µM 98% | [6]; at 33.0 µM 99% | [6]; [18] 99% | [6]; at 50.0 µM 93.2% | [6]; at 100.0 µM 98% | [16]; at 11.0 µM 98% | [16]; at 33.0 µM 99% | [16]; at 100.0 µM 98% | [7]; [18] 98% | [7]; at 50.0 µM 91.1% | [9]; [18] 99% | [9]; at 50.0 µM 89.5% | [10]; at 11.0 µM 99% | [10]; at 33.0 µM 99% | [10]; [18] 99% | [10]; at 50.0 µM 91.3% | [10]; at 100.0 µM 98% | [11]; at 33.0 µM 99% | [11]; at 100.0 µM 98% | [12]; at 11.0 µM 98% | [12]; at 33.0 µM 99% | [12]; at 100.0 µM 98% | [13]; at 11.0 µM 86% | [13]; at 33.0 µM 99% | [13]; at 100.0 µM 98% | [15]; at 33.0 µM 99% | [15]; at 100.0 µM 98%
inactive: [1]; at 1.2 µM -6% | [1]; at 3.7 µM 24% | [2]; at 1.2 µM 8% | [2]; at 3.7 µM 26% | [2]; at 11.0 µM 54% | [3]; at 1.2 µM -24% | [3]; at 3.7 µM -24% | [3]; at 11.0 µM 2% | [3]; at 33.0 µM 64% | [4]; at 1.2 µM 9% | [4]; at 3.7 µM 21% | [5]; at 1.2 µM 12% | [5]; at 3.7 µM 30% | [5]; [17] 2% | [6]; at 1.2 µM -5% | [6]; at 3.7 µM 24% | [6]; [17] -1% | [16]; at 1.2 µM 4% | [16]; at 3.7 µM 15% | [7]; [17] 13% | [9]; [17] 22% | [10]; at 1.2 µM 24% | [10]; at 3.7 µM 34% | [10]; [17] 4% | [11]; at 1.2 µM -6% | [11]; at 3.7 µM 10% | [11]; at 11.0 µM 40% | [12]; at 1.2 µM 17% | [12]; at 3.7 µM 32% | [13]; at 1.2 µM 9% | [13]; at 3.7 µM 25% | [15]; at 1.2 µM -4% | [15]; at 3.7 µM 16% | [15]; at 11.0 µM 53%
